# Counter-ions that a name gives are not always drawn.
# What was measured:
# Conditions in all cases: 10 µM; exposure time 6 h
# [1] = test system: Danio rerio larvae (5 dpf); test: difference in excitability vs DMSO (percentage points); higher = more excitable than DMSO
# How it was run: (§1)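 Wild-type 5 dpf zebrafish larvae in 96-well plates were given 100 µL egg water containing library compound at 10 µM final for 6 h. After 3 h of exposure, plates at 28.5 ℃ were photographed every 6 s during a 3-h programme of moving lines and 100 ms, 400Hz tones. Z-LaP Tracker (a DeepLabCut model) quantified each behaviour, averaged over 48 larvae per compound. Values are the compound mean minus the DMSO-vehicle control, in percentage points.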
# [2] = test system: Danio rerio larvae (5 dpf); test: difference in startle response vs DMSO (percentage points); higher = stronger startle than DMSO
# How it was run: as §1
# [3] = test system: Danio rerio larvae (5 dpf); test: difference in activity during first hour vs DMSO (percentage points); higher = more activity than DMSO
# How it was run: as §1
# [4] = test system: Danio rerio larvae (5 dpf); test: difference in habituation to acoustic stimuli vs DMSO (percentage points); higher = more habituation than DMSO
# How it was run: as §1
# [5] = test system: Danio rerio larvae (5 dpf); test: difference in combined optomotor response to red, green and blue moving lines vs DMSO (percentage points); higher = stronger optomotor response than DMSO
# How it was run: as §1
SMILES,difference in excitability [1],difference in startle response [2],difference in activity during first hour [3],difference in habituation to acoustic stimuli [4],difference [5]
Cc1cc(C#N)cc(C)c1Oc1nc(Nc2ccc(C#N)cc2)nc(N)c1Br [Etravirine],-2.94,0.144,10.9,-5.6,7.48
CO[C@@]1(NC(=O)C2SC(=C(C(N)=O)C(=O)O)S2)C(=O)N2C(C(=O)O)=C(CSc3nnnn3C)CS[C@@H]21 (stereo not given in full) [Cefotetan (sodium salt)],-4.63,4.7,10.3,7.15,-1.08
CC[C@H]1OC(=O)[C@H](C)[C@@H](O[C@H]2C[C@@](C)(OC)[C@@H](O)[C@H](C)O2)[C@H](C)[C@@H](O[C@@H]2O[C@H](C)C[C@H](N(C)C)[C@H]2O)[C@](C)(O)C[C@@H](C)CN(C)[C@H](C)[C@@H](O)[C@]1(C)O [Azithromycin],19.6,2.02,-4.37,-3.98,-0.0441
C[C@@H]1O[C@@H]1P(=O)(O)O [Fosfomycin Trometamol],3.54,-4.33,-4.99,-4.72,-4.51
CNC(=O)c1cc(Oc2ccc(NC(=O)Nc3ccc(Cl)c(C(F)(F)F)c3)c(F)c2)ccn1 [Regorafenib],20.9,-2.66,-3.38,-6.09,1.15
CC(S)C(=O)NCC(=O)O (stereo not given) [Tiopronin],1.71,-1.91,3.62,-3.05,3.9
C[C@@H](O)[C@H]1C(=O)N2C(C(=O)O)=C(S[C@@H]3CN[C@H](CNS(N)(=O)=O)C3)[C@H](C)[C@H]12 [Doripenem (hydrate)],0.847,-3.28,18.4,-1.56,-1.12
CN(CCOc1ccc(CC2SC(=O)NC2=O)cc1)c1ccccn1 (stereo not given) [Rosiglitazone (maleate)],10.7,-3.19,10.3,-2.4,-0.752
CC1CNc2c(cccc2S(=O)(=O)N[C@@H](CCCNC(=N)N)C(=O)N2CC[C@@H](C)C[C@@H]2C(=O)O)C1 (stereo not given in full) [Argatroban],3.15,2.67,19.4,-4.15,3.46
CCCCCOc1ccc(-c2ccc(-c3ccc(C(=O)N[C@H]4C[C@@H](O)[C@@H](O)NC(=O)[C@@H]5[C@@H](O)[C@@H](C)CN5C(=O)[C@H]([C@@H](C)O)NC(=O)[C@H]([C@H](O)[C@@H](O)c5ccc(O)cc5)NC(=O)[C@@H]5C[C@@H](O)CN5C(=O)[C@H]([C@@H](C)O)NC4=O)cc3)cc2)cc1 [Anidulafungin],9.87,-9.61,-17.6,-10.4,-18.1
Cc1cnc(C(=O)NCCc2ccc(S(=O)(=O)NC(=O)NC3CCCCC3)cc2)cn1 [Glipizide],0.585,1.17,-9.11,5.88,8.81
N#Cc1cc(NC(=O)C(=O)O)c(Cl)c(NC(=O)C(=O)O)c1 [Lodoxamide],4.92,3.04,-7.99,1.72,1.61
CCN(Cc1ccncc1)C(=O)C(CO)c1ccccc1 (stereo not given) [Tropicamide],1.51,-4.55,14.3,-1.41,6.16
C[C@@H]1CCO[C@H]2Cn3cc(C(=O)NCc4ccc(F)cc4F)c(=O)c(O)c3C(=O)N12 [Dolutegravir],9.08,3.83,7.43,1.07,7.64
CC(=O)O[C@]1(C(C)=O)CC[C@H]2[C@@H]3C=C(C)C4=CC(=O)CC[C@]4(C)[C@H]3CC[C@@]21C [Megestryl Acetate],20.8,-4.3,4.4,-8.79,-10.8
O=C(O)CSc1nnc(Br)n1-c1ccc(C2CC2)c2ccccc12 [Lesinurad],1.61,2.63,12.5,-0.00375,2.41
O=C(O)CCNC(=O)c1ccc(/N=N/c2ccc(O)c(C(=O)O)c2)cc1 [Balsalazide],4.51,9.09,15,1.8,4.25
Nc1nc(-n2cc(C(=O)O)c(=O)c3cc(F)c(N4CC(O)C4)c(Cl)c32)c(F)cc1F [Delafloxacin],14.4,12.8,-8.49,7.81,9.67
CCCCNc1ccc(C(=O)OCCOCCOCCOCCOCCOCCOCCOCCOCCOC)cc1 [Benzonatate],6.12,1.4,-1.8,6.2,-0.0866
CN[C@H]1CC[C@@H](c2ccc(Cl)c(Cl)c2)c2ccccc21 [Sertraline (hydrochloride)],8.65,9.23,-22.3,-4.17,-15.1
CC(=O)OCC(=O)[C@@]12OC(C)(C)O[C@@H]1C[C@H]1[C@@H]3C[C@H](F)C4=CC(=O)C=C[C@]4(C)[C@@]3(F)[C@@H](O)C[C@@]12C [Fluocinonide],0.338,2.99,-1.35,-2.83,0.257
CN(CCOc1ccc(NS(C)(=O)=O)cc1)CCc1ccc(NS(C)(=O)=O)cc1 [Dofetilide],-1.01,-4.06,7.17,7,7.94
COc1c(C)c2c(c(O)c1C/C=C(\C)CCC(=O)OCCN1CCOCC1)C(=O)OC2 [Mycophenolate Mofetil],7.89,-4.66,-3.09,-2.74,1.02

SMILES,difference in excitability [1],difference in startle response [2],difference in activity during first hour [3],difference in habituation to acoustic stimuli [4],difference [5]
OC(CNCC(O)C1CCc2cc(F)ccc2O1)C1CCc2cc(F)ccc2O1 (stereo not given) [Nebivolol (hydrochloride)],9.49,-4.14,2.55,-2.7,-10.6
Cc1cccc(C)c1OCC(=O)N[C@@H](Cc1ccccc1)[C@@H](O)C[C@H](Cc1ccccc1)NC(=O)[C@H](C(C)C)N1CCCNC1=O [Lopinavir],10.5,-2.95,-0.504,-4.82,-0.255
CN1CC(=O)N2[C@H](c3ccc4c(c3)OCO4)c3[nH]c4ccccc4c3C[C@@H]2C1=O [Tadalafil],3.64,1.33,0.0422,3.67,6.23
CNC1(C)C2CCC(C2)C1(C)C (stereo not given) [Mecamylamine (hydrochloride)],3.59,-1.88,-1.28,-4.36,11.1
CC(=O)O[C@H]1Cc2ccccc2N(C(N)=O)c2ccccc21 [Eslicarbazepine Acetate],-1.41,-0.316,-0.636,-4.75,-2.32
CC(C)(C#N)c1cc(Cn2cncn2)cc(C(C)(C)C#N)c1 [Anastrozole],1.93,-2.98,-4.84,-5.36,7.09
CC(C)c1c(C(=O)Nc2ccccc2)c(-c2ccccc2)c(-c2ccc(F)cc2)n1CC[C@@H](O)C[C@@H](O)CC(=O)O [Atorvastatin (calcium salt hydrate)],2,-0.915,-6.37,-0.794,-0.114
CC[C@@]1(O)C(=O)OCc2c1cc1n(c2=O)Cc2cc3c(CN(C)C)c(O)ccc3nc2-1 [Topotecan (hydrochloride)],4.94,-0.393,0.473,-4.39,1.01
CCCCC[C@H](O)/C=C/[C@H]1[C@H](O)CC(=O)[C@@H]1C/C=C\CCCC(=O)O [Prostaglandin E2],16.7,-5.41,2.46,4.14,5.15
CCN[C@H]1C[C@H](C)S(=O)(=O)c2sc(S(N)(=O)=O)cc21 [Dorzolamide (hydrochloride)],-4.82,-3.95,4.07,2.29,3.26
CCCCCN(C)CCC(O)(P(=O)(O)O)P(=O)(O)O [Ibandronate (sodium hydrate)],-4.51,1.53,-2.16,7.06,-0.0828
CC1(C)NC(=O)N(c2ccc([N+](=O)[O-])c(C(F)(F)F)c2)C1=O [Nilutamide],3,-2.08,-12.2,3.08,-5.94
CCN(CC)C(=O)C1(c2ccccc2)CC1CN (stereo not given) [Milnacipran (hydrochloride)],16,-4.41,-15.2,1.78,-3.7
COc1ccccc1OCC(O)CN1CCN(CC(=O)Nc2c(C)cccc2C)CC1 (stereo not given) [Ranolazine (hydrochloride)],14.6,-5.16,4.7,3.56,2.81
CC(=O)N[C@@H](CS)C(=O)O [N-acetyl-L-Cysteine],-2.2,3.63,14.1,-5.17,-0.176
CCCCCCOC(=O)CCC(=O)CN [Hexaminolevulinate (hydrochloride)],5.6,3.54,2.02,7.86,2.47
Nc1ccn([C@@H]2CS[C@H](CO)O2)c(=O)n1 [Lamivudine],0.811,2.66,9.03,2.12,2.14
CN[C@H](CC(C)C)C(=O)N[C@H]1C(=O)N[C@@H](CC(N)=O)C(=O)N[C@H]2C(=O)N[C@H]3C(=O)N[C@H](C(=O)N[C@H](C(=O)O)c4cc(O)cc(O)c4-c4cc3ccc4O)[C@H](O)c3ccc(c(Cl)c3)Oc3cc2cc(c3O[C@@H]2O[C@H](CO)[C@@H](O)[C@H](O)[C@H]2O[C@H]2C[C@](C)(N)[C@H](O)[C@H](C)O2)Oc2ccc(cc2Cl)[C@H]1O [Vancomycin (hydrochloride)],-0.532,-0.846,1.02,-1.36,9.98
Cc1cc(C(=O)NNCc2ccccc2)no1 [Isocarboxazid],9.42,3.52,-14,-2.77,4.57
Nc1c(CC(=O)O)cccc1C(=O)c1ccc(Br)cc1 [Bromfenac (sodium salt)],22,-1.71,7.18,-4.75,1.64
C[C@H]1COc2c(N3CCN(C)CC3)c(F)cc3c(=O)c(C(=O)O)cn1c23 [Levofloxacin],-4.09,1.07,16.5,2.74,4.84
O=c1ccc2ccc(OCCCCN3CCN(c4cccc5sccc45)CC3)cc2[nH]1 [Brexpiprazole],13.2,-1.39,25.4,-17.4,-9.77
CCOC(=O)[C@H](CCc1ccccc1)N[C@@H](C)C(=O)N1Cc2ccccc2C[C@H]1C(=O)O [Quinapril (hydrochloride)],-1.99,-2.06,12.4,-0.155,2.4

# — the supplement of paper PMC10515830
